Data taken from PubChem BioAssay (NCI).
This is part of a sample that, as a whole, favours compounds with a hit. Of some 83,000 tested, about 20% had one in any assay.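 Growth was measured after 48 h exposure to one concentration of compound in 96-well plates. Values under 10 count as active.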 A number with no mark means an inactive call. Calls of active or inactive are those of the source.

Tests used:
Assay in all cases: NCI-60 one-dose screen, 48 h (100 = growth as untreated, 0 = no growth, -100 = all killed)
Conditions in all cases: 10 µM unless noted
NCI-H23 lung = system: NCI-H23 lung
NCI-H226 lung = system: NCI-H226 lung
HOP-62 NSCLC = system: HOP-62 NSCLC
HOP-92 NSCLC = system: HOP-92 NSCLC
NCI-H522 lung = system: NCI-H522 lung
A549/ATCC NSCLC = system: A549/ATCC NSCLC
786-0 renal = system: 786-0 renal
COLO 205 colon = system: COLO 205 colon
DU-145 prostate = system: DU-145 prostate
K-562 leukemia = system: K-562 leukemia
MALME-3M melanoma = system: MALME-3M melanoma
MDA-MB-231 breast = system: MDA-MB-231 breast
RXF 393 renal = system: RXF 393 renal
SF-268 CNS = system: SF-268 CNS
SF-295 CNS = system: SF-295 CNS
SF-539 CNS = system: SF-539 CNS
UACC-257 melanoma = system: UACC-257 melanoma
NCI-H460 lung = system: NCI-H460 lung
M14 melanoma = system: M14 melanoma

SMILES	growth (NCI-H23 lung)	growth (NCI-H226 lung)	growth (HOP-62 NSCLC)	growth (HOP-92 NSCLC)	growth (NCI-H522 lung)	growth (A549/ATCC NSCLC)	growth (786-0 renal)	growth (COLO 205 colon)	growth (DU-145 prostate)	growth (K-562 leukemia)	growth (MALME-3M melanoma)	growth (MDA-MB-231 breast)	growth (RXF 393 renal)	growth (SF-268 CNS)	growth (SF-295 CNS)	growth (SF-539 CNS)	growth (UACC-257 melanoma)	growth (NCI-H460 lung)	growth (M14 melanoma)
CCN1C(=O)/C(=C/C(=O)OC)S/C1=N\NC(=O)c1cc2ccc1/C=C\c1ccc(cc1)/C=C\2	99.6%	92.7%	101%	81.6%	59.7%	96.6%	90.6%	108%	108%	54.2%	91.9%	96.1%	101%	97.8%	96.9%	90.2%	92.7%		
Cc1cc2cc3ccc(N(C)C)cc3nc2cc1N	-25.6% (active)	-28.4% (active)		-4.62% (active)	-49.9% (active)	-18.7% (active)	8.26% (active)	-67.7% (active)	-50.3% (active)		-5.97% (active)	-18.4% (active)	-38% (active)	0.225% (active)	2.71% (active)	-4.96% (active)	-1.21% (active)	-70.9% (active)	-13.4% (active)
CCN(CC)CCn1c(=O)c2cc(OC)c(OC)cc2c2ccc3cc4c(cc3c21)OCO4	19.5%	1.83% (active)	21.9%	52.6%	34.9%	39.4%	11.4%	30.2%	24.1%	33.4%	17.2%	54.8%	8.86% (active)	35.6%	24.5%	-7.07% (active)	41.3%	6.21% (active)	10.6%
O=C(CSc1nc2sc3c(c2c(=O)n1-c1ccc(Cl)cc1)CCCC3)Nc1nc(-c2cccc(Br)c2)cs1	56.9%	64%	90.7%	107%	69.8%	70.4%	91.5%	85.1%	68.5%	95.8%	95.3%	80.7%	99.5%	69.6%	42.4%	97.3%	99.3%	94.7%	76.6%
O=C(/C=C/c1ccc[nH]1)c1ccc(-n2ccc(C(F)(F)F)n2)c(F)c1	88.7%	84%	103%	92.4%	69.5%	87.4%	91.8%	119%	99.8%	77.4%	84.6%	87.1%	91.1%	93.6%	90.2%	69.7%	99.7%	100%	94.3%
O=C(NCCNc1nccc(-c2c(-c3cccc(F)c3)nc3sccn23)n1)c1ccc(Cl)cc1	73.5%	51.2%	91.9%	87.1%	68.4%	34.8%	54.6%	29.8%	71%	54.4%	34.9%	65.5%	72.9%	67.9%	73.8%	90%	76%	35.8%	38.8%
CN(C)c1ccc(C2C(C#N)=C(/N=C/c3ccccc3)Oc3c2ccc2ccccc32)cc1 (stereo unspecified)	80.9%	55.5%	51.2%	59.8%	36.4%	71.4%	89%	116%	87.8%	17.1%	77.8%	58.1%	75.9%	66.5%	49.5%	68.6%	82.7%		59.4%
COc1ccc(/C=C/c2nc(Nc3ccc(S(=O)(=O)Nc4nc(C)cc(C)n4)cc3)c3ccccc3n2)cc1	78.1%	68.9%	75.6%	66.4%	68.5%	42.2%	78.8%	59.8%	71.3%		89.6%	61.3%	94.3%	75.3%	63.8%	96.8%	78.6%	63%	47.1%
